Most compounds without a hit are left out; they make up all but 28% or so of the library.
CYP2C9 activ: CYP2C9 (human) activation. P11712. recombinant CYP2C9, luciferin-H conversion, luminescence; active compounds read high; factor 1 = untreated enzyme, 0 = blocked. activation factor at 5 µM. hit rate 1.4% among 96,000;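 active means activation factor of 2 or more for CYP2C9 at a 5 µM dose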;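 further: 0 = sulfaphenazole-blocked wells and 1 = vehicle-only wells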
Target sequence (P11712 whole entry, looked up): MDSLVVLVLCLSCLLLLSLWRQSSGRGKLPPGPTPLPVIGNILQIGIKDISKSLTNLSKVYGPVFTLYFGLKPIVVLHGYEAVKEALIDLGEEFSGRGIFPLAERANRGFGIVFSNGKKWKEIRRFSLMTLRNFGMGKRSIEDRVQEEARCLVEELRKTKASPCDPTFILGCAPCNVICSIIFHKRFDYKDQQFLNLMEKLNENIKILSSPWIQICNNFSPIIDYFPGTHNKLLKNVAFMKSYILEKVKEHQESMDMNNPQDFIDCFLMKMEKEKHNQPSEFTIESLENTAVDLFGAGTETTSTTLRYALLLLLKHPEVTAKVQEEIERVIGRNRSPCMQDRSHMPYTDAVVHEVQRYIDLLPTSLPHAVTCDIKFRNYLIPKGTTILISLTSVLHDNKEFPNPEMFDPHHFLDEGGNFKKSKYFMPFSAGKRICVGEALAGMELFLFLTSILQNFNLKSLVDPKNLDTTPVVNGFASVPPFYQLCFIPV
DAT uptake mod: changed human dopamine transporter uptake under cocaine IC80. B-score at 10 µM. LLC-PK1 hDAT cells, [14C]-dopamine uptake with cocaine IC80; actives deviate in either direction. AID 449768. hit rate 1.3% among 110,000. Q01959;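 active means Z score or B-score, a plate-position-corrected score, falls beyond the plate's 99.7% confidence bounds, in either direction; inactive means both scores lie inside the 99.7% bounds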;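 further: scored against the spread of the other compound wells on the same plate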
CYP2C19 inh: human CYP2C19 inhibition; hit rate 21% among 96,000; CYP2C19 Supersomes, luciferin-H EGE luminescence, 30 min; inhibition, % at 5 µM;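 active means CYP2C19 inhibition above a set limit at 5 µM in the primary screen, cut at about 50% in these data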;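 further: plate controls were negative control wells for no effect and 2.5 mM tranylcypromine positive control for full effect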
D1 allo mod: allosteric modulators of human D1 dopamine receptor; P21728; HEK293 D1, CRE-luciferase, dopamine EC30 potentiation; actives deviate in either direction; B-score at 10 µM; hit rate 5.9% among 58,000; AID 641;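 active means luminescence count or its row- and column-corrected plate score outside the 99.7% band of the plate's sample wells, on either side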
CYP2C9 inh: inhibitors of human CYP2C9 | CYP2C9 Supersomes, luciferin-H conversion, luminescence | inhibition, % at 5 µM | hit rate 20% among 96,000 | P11712 | AID 777;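 active means blocking of liver enzyme CYP2C9 beyond about 50% at 5 µM, limit read from the data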
CYP2C19 activ: cytochrome P450 2C19 (human) activation; P33261; recombinant CYP2C19, luciferin-H EGE luminescence; active compounds read high; 0 = fully inhibited enzyme, 1 = untreated enzyme; activation factor at 5 µM; 96,000 tested, under 10 active;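 active means activation factor of at least 2 at 5 µM in the primary screen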;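 further: 0 = wells with 2.5 mM tranylcypromine and 1 = vehicle-only wells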
The depositor's hits bear a star.

`CCOC(=O)c1oc2cc(C)cc(O)c2c(=O)c1-c1csc(C)n1` gave CYP2C9 activ 1.3, DAT uptake mod -0.675, CYP2C19 inh 4.1, CYP2C9 inh -28.5 and CYP2C19 activ 1.
`CCN1C(=O)C2(/C(=C(\O)c3ccc4c(c3)OCCO4)C(=O)C(=O)N2CCCOC)c2ccccc21` (stereo not drawn) gave CYP2C9 activ 1, DAT uptake mod -0.28, CYP2C19 inh -11.6, CYP2C9 inh 2.1 and CYP2C19 activ 1.1.
For CCc1nc2ccccc2c(C(=O)OCC(=O)NCCCN2CCCC2=O)c1C the results were CYP2C9 activ 1.3, DAT uptake mod -0.678, CYP2C19 inh 20.9, D1 allo mod 0.79, CYP2C9 inh -28.0 and CYP2C19 activ 0.8.
`O=C(Nc1cccc(C(F)(F)F)c1)c1cc(-c2cccs2)on1` gave CYP2C9 activ 2.5*, DAT uptake mod -1.16, CYP2C19 inh -5.8, D1 allo mod -0.807, CYP2C9 inh -146.9 and CYP2C19 activ 1.1.
`Cc1ccc(CS(=O)(=O)Cc2ccc(C(=O)NCc3ccccn3)o2)cc1` gave CYP2C9 activ 1, DAT uptake mod 1.05, CYP2C19 inh 12.2, D1 allo mod 0.0859, CYP2C9 inh 2.9 and CYP2C19 activ 0.9.
Screening CCC/C=C1/CCCOC(C(=O)NCc2ccccc2)(C(F)(F)F)C1 (stereo not drawn) returned DAT uptake mod -0.562.
Screening COc1cccc(N2C(=O)N(c3ccccc3Cl)C3CS(=O)(=O)CC32)c1 (stereo not drawn) returned CYP2C9 activ 0.7, DAT uptake mod 1.04, CYP2C19 inh 43.8, CYP2C9 inh 26.5 and CYP2C19 activ 0.6.
For Cc1cc(=O)c2cc(Br)ccc2[nH]1 the results were CYP2C9 activ 0.5, DAT uptake mod -0.996, CYP2C19 inh 23.2, CYP2C9 inh 51.5* and CYP2C19 activ 0.8.
`Cc1nc(NC(=O)CSc2nc3cccnc3n2C2CCCCC2)sc1C` gave CYP2C9 activ 0.9, DAT uptake mod -0.687, CYP2C19 inh 28.5, D1 allo mod 1.62, CYP2C9 inh 11.8 and CYP2C19 activ 0.7.
`CCN(CC)C(=O)c1sc(NC(=O)c2ccc(C)c([N+](=O)[O-])c2)c(C#N)c1C` gave CYP2C9 activ 1, DAT uptake mod 0.552, CYP2C19 inh 1.1, CYP2C9 inh 2.5 and CYP2C19 activ 1.
Screening O=C1c2ccccc2C(O)N1Cc1ccc2c(c1)OCO2 (stereo not drawn) returned CYP2C9 activ 1, DAT uptake mod -0.49, CYP2C19 inh 82.8*, D1 allo mod 0.652, CYP2C9 inh 3.3 and CYP2C19 activ 0.2.
Screening Cc1ccc(C(=O)c2cc3c(cc2N)OCCO3)cc1 returned CYP2C9 activ 0.3, DAT uptake mod -0.852, CYP2C19 inh 67.0*, CYP2C9 inh 67.9* and CYP2C19 activ 0.3.
`CC(C)(C)c1csc(N(CCC#N)CCC#N)n1` gave CYP2C9 activ 0.4, DAT uptake mod -0.588, CYP2C19 inh 54.1*, D1 allo mod 0.207, CYP2C9 inh 56.1* and CYP2C19 activ 0.5.
CCC(=O)N1CCCc2cc(S(=O)(=O)N3CCN(C4CCCCC4)CC3)ccc21 was read as CYP2C9 activ 1.1, DAT uptake mod -0.0416, CYP2C19 inh 33.0, D1 allo mod -0.388, CYP2C9 inh -5.7 and CYP2C19 activ 0.7.
Screening CC(C)c1nnc(NC(=O)CCC(=O)NC2CCCCCCC2)s1 returned CYP2C9 activ 0.7, DAT uptake mod 0.0302, CYP2C19 inh 5.0, CYP2C9 inh 25.5 and CYP2C19 activ 0.9.
`CCN(CC)S(=O)(=O)c1csc(C(=O)Nc2ccccn2)c1` gave CYP2C9 activ 0.2, DAT uptake mod 0.266, CYP2C19 inh 66.9*, D1 allo mod -0.473, CYP2C9 inh 80.7* and CYP2C19 activ 0.3.
`Cc1cc(C)c(S(=O)(=O)Nc2cccnc2)c(C)c1` gave CYP2C9 activ 0.7, DAT uptake mod 0.65, CYP2C19 inh 22.3, D1 allo mod -0.252, CYP2C9 inh 26.0 and CYP2C19 activ 0.8.
O=C(CSc1ncnc2c1oc1ccccc12)Nc1cccc(Cl)c1 was read as CYP2C9 activ 0.4, DAT uptake mod -0.739, CYP2C19 inh 32.0, D1 allo mod 0.466, CYP2C9 inh 59.9* and CYP2C19 activ 0.7.
`CC(C)c1nc2ccccc2n1CCC(=O)O` gave CYP2C9 activ 1.4, DAT uptake mod -0.952, CYP2C19 inh -38.2, CYP2C9 inh -36.4 and CYP2C19 activ 1.4.
Screening O=C(COc1ccc(Br)cc1CO)Nc1ccccc1 returned CYP2C9 activ 0.3, DAT uptake mod -0.0138, CYP2C19 inh 88.6*, CYP2C9 inh 70.8* and CYP2C19 activ 0.1.
Screening CCCc1cc(=O)[nH]c(SCCOC(=O)c2ccccc2)n1 returned CYP2C9 activ 0.3, DAT uptake mod 1.64, CYP2C19 inh 54.4*, CYP2C9 inh 71.2* and CYP2C19 activ 0.5.
CS(=O)(=O)N(CC(O)Cn1c2ccccc2c2ccccc21)c1ccccc1 (stereo not drawn) was read as CYP2C9 activ 0, DAT uptake mod 0.843, CYP2C19 inh 95.9*, D1 allo mod -0.789, CYP2C9 inh 96.7* and CYP2C19 activ 0.
`CCN1CCCC1CNS(=O)(=O)c1cc(Br)cc2c1N(C(=O)C1CC1)CC2` (stereo not drawn) gave CYP2C9 activ 0.5, DAT uptake mod -0.0593, CYP2C19 inh -4.7, D1 allo mod 0.172, CYP2C9 inh 47.7 and CYP2C19 activ 1.
Screening CCN(C(=O)CN1CCN(C)CC1)c1cccc2ccccc12 returned CYP2C9 activ 1.1, DAT uptake mod 0.197, CYP2C19 inh -13.6, D1 allo mod -0.567, CYP2C9 inh -6.5 and CYP2C19 activ 1.1.
`COc1ccc(OC)c(NC(=O)Cn2cc(C#N)c3ccccc32)c1` gave CYP2C9 activ 0.2, DAT uptake mod -0.0736, CYP2C19 inh 84.6*, D1 allo mod 0.991, CYP2C9 inh 80.2* and CYP2C19 activ 0.2.
Screening CCCC(=O)Nc1ccc(S(=O)(=O)N2CCCC2)cc1 returned CYP2C9 activ 0.8, DAT uptake mod 1.41, CYP2C19 inh 2.4, CYP2C9 inh 15.7 and CYP2C19 activ 1.
For CCOc1ccc(NC(=O)CCN2CCN(S(=O)(=O)c3ccc(Cl)cc3)CC2)cc1 the results were CYP2C9 activ 0.3, DAT uptake mod -0.215, CYP2C19 inh 72.4*, CYP2C9 inh 73.0* and CYP2C19 activ 0.3.
`COC(=O)c1ccc(OCCOc2ccccc2)cc1` gave CYP2C9 activ 0.5, DAT uptake mod -0.14, CYP2C19 inh 67.2*, CYP2C9 inh 54.4* and CYP2C19 activ 0.3.
`O=[N+]([O-])c1ccc(Oc2c(F)c(F)nc(N3CCCC3)c2F)cc1` gave CYP2C9 activ 1, CYP2C19 inh 40.2, CYP2C9 inh 4.8 and CYP2C19 activ 0.6.
O=c1nc(NCc2ccco2)sc2ncccc12 was read as CYP2C9 activ 0.9, DAT uptake mod -0.0619, CYP2C19 inh -8.8, D1 allo mod 0.00184, CYP2C9 inh 6.8 and CYP2C19 activ 1.1.
`CC(C)(C)n1nnnc1CN1CCN(C(c2ccccc2)c2ccccc2)CC1` gave DAT uptake mod 1.7.
For CCOc1ccc(S(=O)(=O)NCc2ccco2)c2ccccc12 the results were CYP2C9 activ 1.1, DAT uptake mod -0.0134, CYP2C19 inh 63.6*, D1 allo mod 0.931, CYP2C9 inh -13.6 and CYP2C19 activ 0.4.
For Cc1cccc(N2CCN(C(=O)c3ccc(NS(=O)(=O)c4c(C)noc4C)cc3)CC2)c1C the results were CYP2C9 activ 0, DAT uptake mod 2.16, CYP2C19 inh 7.1, D1 allo mod 0.0229, CYP2C9 inh 95.9* and CYP2C19 activ 0.9.
For Cc1cc(C)c(OCCCCNCc2ccccc2)c(Cl)c1 the results were CYP2C9 activ 0.8, DAT uptake mod 0.218, CYP2C19 inh 42.9, CYP2C9 inh 22.2 and CYP2C19 activ 0.6.

Screening data deposited in PubChem by several laboratories.
